Screening results as filed in PubChem BioAssay.
LAP4-GFP MLPCN: alters LAP4-GFP fluorescence in TOR pathway yeast screen; S. cerevisiae LAP4-GFP multiplex, flow cytometry GFP, 3 h; median GFP as percent of DMSO wells; GFP response vs DMSO, % at 10 µM; hit rate 0.34% among 320,000; AID 2023;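 active = GFP response vs DMSO above a set limit, about the screen mean plus 3 SD, cut at about 150% in these data; inconclusive = under 70 cell events counted for the yeast strain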
AGP1 TOR yeast: modulators of TOR pathway AGP1-GFP in S. cerevisiae | GFP response vs DMSO, % at 10 µM | S. cerevisiae AGP1-GFP multiplex flow cytometry, 3 h; GFP as percent of DMSO wells | hit rate 0.02% among 320,000 | AID 2066;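 active = GFP response relative to DMSO above a set limit, near screen average plus 3 SD, cut at about 150% in these data; inconclusive = fewer than 70 cells counted for the yeast strain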;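 note: median GFP channel fluorescence of the gated AGP1 strain per well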
CIT2-GFP yeast: alters CIT2-GFP fluorescence in TOR pathway yeast screen; S. cerevisiae CIT2-GFP strain, flow cytometry, 3 h; 100 means same as DMSO wells; GFP response vs DMSO, % at 10 µM; hit rate 0.065% among 320,000;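 active = GFP response relative to DMSO above a set limit, near the screen mean plus 3 SD, cut at about 150% in these data; inconclusive = Fewer than 70 cells measured for a yeast strain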;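 note: ratio of well median GFP fluorescence to mean of DMSO wells on the plate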
MEP2 TOR yeast: modulators of TOR pathway MEP2-GFP in S. cerevisiae | S. cerevisiae MEP2-GFP strain, flow cytometry GFP, 3 h; 100% = DMSO control level | GFP response vs DMSO, % at 10 µM | hit rate 0.51% among 330,000 | AID 2016;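 active = GFP response versus DMSO above a set limit, roughly screen mean plus 3 SD, cut at about 180% in these data; inconclusive = fewer than 70 cells counted for a yeast strain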;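 note: median GFP fluorescence of the barcode-gated MEP2-GFP cells per well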
RPL19A TOR yeast: modulators of TOR pathway RPL19A-GFP in S. cerevisiae; S. cerevisiae RPL19A-GFP strain, flow cytometry, 3 h; active compounds read low; percent response vs DMSO, % at 10 µM; hit rate 0.3% among 330,000;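 active = percent response vs DMSO below 50%; inconclusive = fewer than 70 events counted for the yeast strain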;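 note: median channel GFP fluorescence of the barcoded RPL19A-GFP strain; ratio of sample median GFP to plate DMSO average so 100% = DMSO; lower means less RPL19A-GFP as with rapamycin TOR inhibition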
Starred values were filed as active, the others as inactive; ? = inconclusive; . = not tested or not shown; + = active, no number; [ ] = remark or other dose. Hits are enriched below; roughly 0.89% of the tested compounds scored in any of these assays.

SMILES	LAP4-GFP MLPCN	AGP1 TOR yeast	CIT2-GFP yeast	MEP2 TOR yeast	RPL19A TOR yeast
O=C(O)c1ccc(N=Nc2c(O)ccc3ncccc23)cc1	69	37	?	+[may fluoresce violet]	74
COc1ccc(C2(CNS(=O)(=O)c3ccc(C)cc3)CCOCC2)cc1	96	22	?	191*[may fluoresce violet]	50
COc1ccc(OC)c(C2CC(=O)C(C)C(c3cc(OC)ccc3OC)N2)c1 (stereo not given)	88	91	92	98	87
CCN(CC)CCNc1ncnc2c1sc1nc(N3CCCC3)c3c(c12)CC(C)(C)OC3	100	100	103	105	101
CCCCOc1ccc(C(=O)NC(=S)Nc2ccc(CN3CCOCC3)cc2)cc1	111	107	97	112	99
O=C(COC(=O)C1CCN(c2ccc(C(F)(F)F)cn2)CC1)Nc1cccc(F)c1	152*	95	87	101	97
COc1cccc(C(=O)O/N=C(\N)c2ccncc2)c1	96	94	95	96	94
CC1CC(C)CN(CCCNC(=O)c2ccc(CS(=O)(=O)Cc3ccccc3F)o2)C1 (stereo not given)	95	94	101	95	92
O=C(Nc1ccc2c(c1)OCO2)c1ccc([N+](=O)[O-])cc1[N+](=O)[O-]	99	23	?	220*[may fluoresce violet]	65
Oc1cccc(NC(=S)N=Nc2c(O)[nH]c3ccc(Br)cc23)c1	100	102	103	99	98
CN1CCSc2ccc(C(=O)Nc3cccc(F)c3)cc21	153*	91	72	104	94
Cc1ccc(NC(=S)N(CCCN2CCOCC2)Cc2cccs2)c(C)c1	122	98	98	222*	99
Cn1c(C(=O)NCC2CCCO2)cc2c(=O)n3ccccc3nc21 (stereo not given)	109	100	101	112	101
O=C(Cc1ccccc1[N+](=O)[O-])NCCC1=CCCCC1	98	111	100	108	107
O=C(COc1ccc(F)cc1Cl)Nc1ccc(S(=O)(=O)Nc2nccs2)cc1	103	110	110	103	106
CCOC(=O)N/C(N)=N/c1nc2ccccc2s1	168*	89	86	108	89
COc1ccccc1CN1CC(C(=O)N(C)Cc2ccncc2C)CCC1=O (stereo not given)	107	99	99	95	99
CCCCC[C@H](O)/C=C/[C@@H]1[C@@H](CCCCCCC(=O)O)[C@@H](O)C[C@H]1O	175*	109	101	150	81
C#CCOCCOCCOCCNc1nc(N2CCN(C(=O)CCCCCCCCCCNC(=O)[C@H](CCCCN)n3cc(C)nn3)CC2)nc(N2CCN(C(=O)CCCCCCCCCCNC(=O)[C@@H]([C@H](C)O)n3cc(C)nn3)CC2)n1	135	82	85	84	90
C=CCn1c(=N)c(C(=O)NCCCOC)cc2c(=O)n3cc(C)ccc3nc21	247*[may fluoresce violet]	?	?	775*[may fluoresce violet]	34*[may fluoresce violet]
C#CCOCCOCCOCCNc1nc(N2CCN(C(=O)CCCCCCCCCCNC(=O)[C@H]([C@@H](C)CC)n3cc(CCCCN=C(N)N)nn3)CC2)nc(N2CCN(C(=O)CCCCCCCCCCNC(=O)[C@@H]([C@H](C)O)n3cc(C)nn3)CC2)n1	104	84	75	90	98
C=CCOc1ccc(C(=O)n2cc(C(=O)OC)c3ccccc32)cc1	106	90	92	186*	99
CCOc1cc(/C=C2\N=C(C)OC2=O)cc(Br)c1OCC(=O)OC	188*	88	99	98	99
Cc1nnc(NC(=O)c2csc3c2CCC(C)C3)s1 (stereo not given)	155*	92	79	101	92
CC1CCCN(S(=O)(=O)c2cccc(-c3cn4cccnc4n3)c2)C1 (stereo not given)	84	.	?	177*[may fluoresce violet]	61
SMILES	LAP4-GFP MLPCN	AGP1 TOR yeast	CIT2-GFP yeast	MEP2 TOR yeast	RPL19A TOR yeast
OC1(c2ccc(F)cc2)CSC(=Nc2cccnc2)N1Cc1ccco1 (stereo not given)	197*	78	71	95	96
O=[N+]([O-])c1ccc(-c2cn(-c3ccc(Cl)cc3)c(=S)[nH]2)cc1	101	107	105	108	104
CCOC(=O)N1CCN(C(=O)CCc2ccc(S(=O)(=O)NCCc3ccccc3)cc2)CC1	161*	108	153*	193*	108
Cc1c(C(=O)NCCSCc2cccc(C(F)(F)F)c2)cnn1-c1ccc(F)cc1	153*	17	66	96	71
Nc1c(C(=O)Nc2ccc3c(c2)OCCO3)nnn1Cc1ccc(Br)cc1	111	106	107	97	99
CCc1ccc(-c2nc(CSCC(=O)N3CCN(c4ccccn4)CC3)c(C)o2)cc1	98	19	?	177*[may fluoresce violet]	45*[may fluoresce violet]
Cc1cccc(Nc2nnc(SCC(=O)c3ccc(O)cc3O)s2)c1	106	30	?	332*[may fluoresce violet]	37*[may fluoresce violet]
Cc1ccc(CCNS(=O)(=O)c2ccc(C)cc2)cc1	116	106	84	100	96
Cn1ccnc1SCC(=O)Nc1ccc2nc(SCC(=O)NC3CC3)sc2c1	90	?	?	280*[may fluoresce violet]	.
CCC(=O)c1cc2c(C)cc(=O)oc2c(C)c1O	104	100	103	105	98
Cc1c(Cl)cccc1NC(=S)N(CCCN1CCOCC1)Cc1cccs1	95	97	99	128	103
CC(C)[C@H](NS(=O)(=O)c1ccc2c(c1)OCCO2)C(=O)OCC(=O)Nc1cc(Cl)ccc1Cl	89	98	103	102	103
CCCCNC(=O)c1cc2c(=O)n3cccc(C)c3nc2n(Cc2ccncc2)c1=N	98	93	106	132	35*
Cc1ccc(NS(=O)(=O)c2ccc(CCC(=O)N3CCOCC3)cc2)cc1	91	22	109	181*	60
O=C(Nc1ccc(C2=NCCN2)cc1)c1ccc(C(=O)Nc2ccc(C3=NCCN3)cc2)c([N+](=O)[O-])c1	100	105	102	101	99
CCOC(=O)c1cnc2c(C#N)c(C)nn2c1C	94	26	?	343*[may fluoresce violet]	53
C#CCOCCOCCOCCNc1nc(N2CCN(C(=O)CCCCCCCCCCNC(=O)[C@@H](CCC(=O)O)n3cc(CCCCCN)nn3)CC2)nc(N2CCN(C(=O)CCCCCCCCCCNC(=O)[C@H](CO)n3cc(CCCCCN)nn3)CC2)n1	138	88	88	95	93
CCC1C(=O)NCCN1C(=O)c1ccccc1OC1CCN(S(C)(=O)=O)CC1 (stereo not given)	108	92	90	89	97
O=C1/C(=C\c2cccs2)SC(=S)N1C1CCS(=O)(=O)C1 (stereo not given)	?	?	?	?	13*[may fluoresce violet]
COc1ccc(CNS(=O)(=O)c2ccc3c(c2)C(C)(C)C(=O)N3C)cc1	114	22	?	823*[may fluoresce violet]	57
Cc1cccn2c(=O)c3cc(C(=O)NC(C)c4ccccc4)c(=N)n(CCCn4ccnc4)c3nc12 (stereo not given)	97	18	?	270*[may fluoresce violet]	65
COc1ccc(-c2ncncc2-c2csc(C)n2)c(O)c1OC	99	91	89	99	98
COc1ccccc1NC(=O)Cc1ccsc1	123	?	93	101	99
N=c1c(C(=O)NCCN2CCOCC2)cc2c(=O)n3ccccc3nc2n1CCCN1CCOCC1	78	?	?	247*[may fluoresce violet]	52
COc1ccc(C(=O)N/N=C/c2cc(Br)ccc2O)cc1OC	109	108	104	102	106
